Measurements taken from the supplement of paper PMC10849652.
The full data set covers some 7,900 targets. This sample favours those with a hit. About 0.6% of all pairs of compound and target were hits. A number with no mark means an inactive call.

Key:
Test in all cases: log2 fold change, soluble protein after heating vs DMSO (PISA); higher = thermal stabilisation; K562 cells, 10 uM, 30 min; active = over 0.2 and 3.5 SD of the protein, either way, in both replicates (recomputed)
[1] = compound: CC[C@@H]1C(=O)N(C)c2cnc(Nc3ccc(C(=O)NC4CCN(C)CC4)cc3OC)nc2N1C1CCCC1
How it was run: (§1)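 K562 cells at 2×10^6 cells/mL were exposed to 10 μM compound for 30 min, then aliquots were heated for 3 min across 48°C-58°C, pooled, and extracted in PBS containing 0.5% NP-40 at 4°C. The supernatant after 21,000xg for 90 min was taken as soluble protein and measured by TMTpro 16plex LC-MS/MS with channel sums equalised. Thermal stability is reported relative to control samples, with values from duplicates. Fold changes are given on a log2 scale.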

volasertib = compound: CC[C@@H]1C(=O)N(C)c2cnc(Nc3ccc(C(=O)N[C@H]4CC[C@H](N5CCN(CC6CC6)CC5)CC4)cc3OC)nc2N1C(C)C [volasertib]
How it was run: as §1

[2] = compound: CC[C@H](C)N1C=C(C2=C(C=C(C=C21)C3=CN=C(C=C3)N4CCNCC4)C(=O)NCC5=C(C=C(NC5=O)C)C)C
How it was run: as §1

epoxomicin = compound: CC[C@H](C)[C@@H](C(=O)N[C@@H]([C@@H](C)O)C(=O)N[C@@H](CC(C)C)C(=O)[C@]1(CO1)C)NC(=O)[C@H]([C@@H](C)CC)N(C)C(=O)C [epoxomicin]
How it was run: as §1

[3] = compound: CCn1c(C(=O)N(C2CC2)C2CC2)cc2c3c(ncn3C)c(Nc3cc(C)n(C)n3)nc21
How it was run: as §1

[4] = compound: CCn1cc(-c2ccnc3[nH]c(-c4cccc(CN(C)C)c4)cc23)c(-c2ccc(NC(=O)N(C)C)cc2)n1
How it was run: as §1

[5] = compound: CN(C)CC(=O)Nc1ccc2[nH]c(=O)c3ccccc3c2c1
How it was run: as §1

rosiglitazone = compound: CN(CCOC1=CC=C(C=C1)C[C@H]2C(=O)NC(=O)S2)C3=CC=CC=N3 (racemic) [rosiglitazone]
How it was run: as §1

[6] = compound: CN1C2=C(C3=C1C(=O)N(N=C3)CC4=CC(=CC=C4)N)SC(=C2)S(=O)C
How it was run: as §1

[7] = compound: CN1CCC(CNc2ccc3ncc(-c4cccc(OC(F)(F)F)c4)n3n2)CC1
How it was run: as §1

UniProt O15162, sequence (O15162 whole entry, looked up): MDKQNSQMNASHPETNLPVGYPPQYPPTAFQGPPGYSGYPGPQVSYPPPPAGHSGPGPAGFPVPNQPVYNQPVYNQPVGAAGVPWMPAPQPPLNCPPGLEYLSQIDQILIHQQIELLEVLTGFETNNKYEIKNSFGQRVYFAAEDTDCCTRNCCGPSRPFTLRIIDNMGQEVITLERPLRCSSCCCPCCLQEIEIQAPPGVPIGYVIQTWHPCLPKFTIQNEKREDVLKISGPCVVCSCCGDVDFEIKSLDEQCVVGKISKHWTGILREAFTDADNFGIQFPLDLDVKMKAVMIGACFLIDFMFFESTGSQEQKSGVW
UniProt Q86W56, sequence (Q86W56 whole entry, looked up): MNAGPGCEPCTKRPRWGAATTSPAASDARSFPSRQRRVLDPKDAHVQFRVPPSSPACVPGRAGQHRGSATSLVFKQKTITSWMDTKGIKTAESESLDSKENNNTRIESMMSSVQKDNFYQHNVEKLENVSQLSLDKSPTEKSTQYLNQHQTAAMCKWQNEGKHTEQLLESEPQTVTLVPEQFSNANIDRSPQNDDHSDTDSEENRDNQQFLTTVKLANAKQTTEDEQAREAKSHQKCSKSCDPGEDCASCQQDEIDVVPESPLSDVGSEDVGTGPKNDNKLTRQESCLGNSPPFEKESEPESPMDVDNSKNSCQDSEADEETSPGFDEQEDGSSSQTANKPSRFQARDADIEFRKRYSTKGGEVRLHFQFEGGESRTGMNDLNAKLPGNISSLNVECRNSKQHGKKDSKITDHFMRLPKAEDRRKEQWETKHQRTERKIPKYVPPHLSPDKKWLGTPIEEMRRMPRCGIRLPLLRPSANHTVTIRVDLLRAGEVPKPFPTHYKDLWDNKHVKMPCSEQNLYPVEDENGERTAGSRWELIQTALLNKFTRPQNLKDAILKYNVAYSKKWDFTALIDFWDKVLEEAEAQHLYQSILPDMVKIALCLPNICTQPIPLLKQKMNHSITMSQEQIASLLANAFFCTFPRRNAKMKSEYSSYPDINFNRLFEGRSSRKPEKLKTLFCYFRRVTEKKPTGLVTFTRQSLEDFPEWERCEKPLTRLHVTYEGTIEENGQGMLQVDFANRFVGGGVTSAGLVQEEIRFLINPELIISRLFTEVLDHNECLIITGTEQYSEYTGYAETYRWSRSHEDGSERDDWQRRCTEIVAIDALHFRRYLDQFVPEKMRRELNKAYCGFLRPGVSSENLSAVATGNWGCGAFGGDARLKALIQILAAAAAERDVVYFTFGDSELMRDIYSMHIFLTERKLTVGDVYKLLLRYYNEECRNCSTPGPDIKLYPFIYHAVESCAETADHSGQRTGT
UniProt P28070, sequence (P28070 whole entry, looked up): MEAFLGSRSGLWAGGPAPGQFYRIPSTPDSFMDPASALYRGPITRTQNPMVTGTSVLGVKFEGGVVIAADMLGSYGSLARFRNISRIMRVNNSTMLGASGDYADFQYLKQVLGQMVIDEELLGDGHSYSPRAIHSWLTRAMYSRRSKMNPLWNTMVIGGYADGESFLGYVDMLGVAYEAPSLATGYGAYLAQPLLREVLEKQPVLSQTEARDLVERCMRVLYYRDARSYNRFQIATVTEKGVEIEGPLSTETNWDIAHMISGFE
UniProt Q9P2B2, sequence (Q9P2B2 whole entry, looked up): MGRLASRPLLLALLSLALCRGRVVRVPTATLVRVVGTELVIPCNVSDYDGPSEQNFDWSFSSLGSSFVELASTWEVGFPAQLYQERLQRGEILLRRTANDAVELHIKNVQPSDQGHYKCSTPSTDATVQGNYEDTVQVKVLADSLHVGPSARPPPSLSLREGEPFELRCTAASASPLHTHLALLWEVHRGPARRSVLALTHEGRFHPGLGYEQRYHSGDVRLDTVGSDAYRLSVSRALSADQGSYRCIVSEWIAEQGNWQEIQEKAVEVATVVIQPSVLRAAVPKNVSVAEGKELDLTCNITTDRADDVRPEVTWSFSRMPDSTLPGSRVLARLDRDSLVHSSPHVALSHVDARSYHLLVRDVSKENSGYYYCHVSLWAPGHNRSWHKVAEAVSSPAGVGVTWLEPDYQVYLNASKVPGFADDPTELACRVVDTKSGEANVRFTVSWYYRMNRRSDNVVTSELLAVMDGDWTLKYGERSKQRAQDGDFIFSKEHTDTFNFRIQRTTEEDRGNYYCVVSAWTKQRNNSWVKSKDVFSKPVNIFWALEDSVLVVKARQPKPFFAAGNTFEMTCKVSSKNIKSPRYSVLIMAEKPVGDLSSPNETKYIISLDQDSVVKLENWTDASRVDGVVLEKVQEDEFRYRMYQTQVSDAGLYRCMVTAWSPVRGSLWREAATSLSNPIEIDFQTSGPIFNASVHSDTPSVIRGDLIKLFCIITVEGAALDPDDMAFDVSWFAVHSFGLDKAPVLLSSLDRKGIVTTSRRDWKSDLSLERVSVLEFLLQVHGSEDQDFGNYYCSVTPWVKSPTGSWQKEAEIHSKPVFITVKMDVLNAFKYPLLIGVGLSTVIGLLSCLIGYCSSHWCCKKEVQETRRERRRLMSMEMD
UniProt Q8WUA2, sequence (Q8WUA2 whole entry, looked up): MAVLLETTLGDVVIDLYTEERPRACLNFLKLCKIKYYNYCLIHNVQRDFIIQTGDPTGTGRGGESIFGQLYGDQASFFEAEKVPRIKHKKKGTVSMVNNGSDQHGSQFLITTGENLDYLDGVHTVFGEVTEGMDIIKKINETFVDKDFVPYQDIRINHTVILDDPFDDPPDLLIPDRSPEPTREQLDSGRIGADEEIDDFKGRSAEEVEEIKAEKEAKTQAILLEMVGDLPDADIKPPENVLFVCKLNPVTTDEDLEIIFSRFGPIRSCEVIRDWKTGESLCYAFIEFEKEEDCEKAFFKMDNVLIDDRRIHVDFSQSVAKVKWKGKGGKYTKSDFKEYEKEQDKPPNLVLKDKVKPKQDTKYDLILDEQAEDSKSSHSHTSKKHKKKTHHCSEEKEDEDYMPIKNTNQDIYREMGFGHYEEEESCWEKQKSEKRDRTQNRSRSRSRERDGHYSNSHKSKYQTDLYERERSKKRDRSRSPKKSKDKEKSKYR
UniProt Q32M88, sequence (Q32M88 whole entry, looked up): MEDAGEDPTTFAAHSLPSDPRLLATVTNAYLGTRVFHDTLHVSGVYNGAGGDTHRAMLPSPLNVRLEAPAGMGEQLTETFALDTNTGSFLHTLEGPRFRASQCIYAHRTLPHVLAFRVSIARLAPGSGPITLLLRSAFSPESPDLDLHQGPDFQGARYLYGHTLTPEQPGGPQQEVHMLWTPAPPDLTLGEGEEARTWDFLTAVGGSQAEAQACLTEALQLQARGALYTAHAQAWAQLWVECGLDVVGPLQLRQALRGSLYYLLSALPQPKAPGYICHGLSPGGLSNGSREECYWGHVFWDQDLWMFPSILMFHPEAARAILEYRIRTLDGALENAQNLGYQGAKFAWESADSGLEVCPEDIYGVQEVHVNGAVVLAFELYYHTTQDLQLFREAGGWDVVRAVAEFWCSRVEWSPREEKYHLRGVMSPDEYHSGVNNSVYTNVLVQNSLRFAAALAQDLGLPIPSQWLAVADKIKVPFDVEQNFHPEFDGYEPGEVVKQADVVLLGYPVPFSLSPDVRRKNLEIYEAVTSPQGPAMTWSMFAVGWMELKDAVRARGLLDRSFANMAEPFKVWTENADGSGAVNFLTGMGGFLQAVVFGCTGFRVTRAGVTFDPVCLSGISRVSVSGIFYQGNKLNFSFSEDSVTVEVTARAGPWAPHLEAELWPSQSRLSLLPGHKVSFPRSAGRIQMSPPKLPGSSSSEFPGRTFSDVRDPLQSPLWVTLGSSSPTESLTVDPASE
UniProt Q53EL6, sequence (Q53EL6 whole entry, looked up): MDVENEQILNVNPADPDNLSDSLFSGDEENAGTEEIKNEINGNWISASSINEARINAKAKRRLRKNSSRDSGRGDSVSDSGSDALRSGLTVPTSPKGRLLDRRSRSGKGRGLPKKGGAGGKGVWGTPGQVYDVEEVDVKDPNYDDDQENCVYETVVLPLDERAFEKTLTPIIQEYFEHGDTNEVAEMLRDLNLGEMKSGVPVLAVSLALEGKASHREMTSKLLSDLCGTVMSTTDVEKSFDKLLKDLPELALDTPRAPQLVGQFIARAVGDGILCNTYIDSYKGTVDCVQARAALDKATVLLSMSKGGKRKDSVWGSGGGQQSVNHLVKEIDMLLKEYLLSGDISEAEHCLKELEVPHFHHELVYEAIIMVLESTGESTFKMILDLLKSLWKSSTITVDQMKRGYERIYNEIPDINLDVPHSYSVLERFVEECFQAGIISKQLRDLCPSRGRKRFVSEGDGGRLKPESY

Row | Target | log2 fold change [1] | log2 fold change (volasertib) | log2 fold change [2] | log2 fold change (epoxomicin) | log2 fold change [3] | log2 fold change [4] | log2 fold change [5] | log2 fold change (rosiglitazone) | log2 fold change [6] | log2 fold change [7]
1 | PGGHG (UniProt Q32M88) | 0.012 | 0.098 | 0.051 | 0.011 | -0.094 | -0.025 | 0.069 | 0.029 | -0.025 | -0.096
2 | PDCD4 (UniProt Q53EL6) | -0.26 | -0.585 (active) | -0.013 | 0.055 | -0.045 | -0.053 | 0.065 | 0.056 | -0.107 | 0.011
3 | PPIL4 (UniProt Q8WUA2) | -0.024 | -0.253 (active) | 0.043 | 0.011 | -0.051 | 0.047 | 0.007 | -0.03 | 0.022 | -0.098
4 | PLSCR1 (UniProt O15162) | 0.025 | -0.1 | -0.069 | -0.022 | 0.013 | 0.053 | 0.037 | -0.033 | -0.02 | 0.044
5 | PTGFRN (UniProt Q9P2B2) | 0.032 | 0.008 | 0 | 0.014 | 0.022 | -0.049 | -0.01 | 0.025 | -0.104 | 0.181
6 | PARG (UniProt Q86W56) | 0.036 | -0.025 | 0.059 | 0.004 | -0.126 | -0.016 | 0.09 | 0.059 | 0.005 | -0.126
7 | PSMB4 (UniProt P28070) | 0.073 | 0.114 | -0.043 | -0.202 | 0.011 | 0.031 | -0.028 | -0.045 | 0.021 | 0.057
